# Measured values as given in the supplement of paper PMC6555819.
# System: VDR:RXRa (NR concentration 270 nM, RXRa partner concentration 90 nM)
# Test: PBM binding z-score (relative to random genomic background probes); higher = stronger binding; sequences stand for … in GC…GCGATTGACAGCGTAGAATGAAGG
# Method: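 Protein-binding microarray (Agilent 4x180K custom design, double-stranded 60-nt probes: 5' GC cap, 34-nt variable region, 24-nt constant primer region; full probe sequence given). Purified or IVT nuclear receptor:RXRα heterodimers (3:1 NR:RXRα, mostly 270:90 nM) or homodimers were incubated for 1 h in PBS with 2% milk and no ligand, then detected with Alexa488 antibodies. Fluorescence from o1-orientation probes (~5 replicates averaged) was converted to z-scores against 500 random hg19 background probes. Variable regions are seed direct-repeat (DR0–DR5) sites, all their single-nucleotide variants and half-site ablations.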
row,Sequence,PBM binding z-score
1,ATATGTAGGTTACATCCGGATCATTCAGGCTATG,0.945
2,ATAATGAGGTTATTAAGATCAGGGAATTGCGGTC,2.88
3,TCTCGGAGGACACGGAGGTCAGAGCTTTCCAGAG,3.39
4,TCTCGGAGGACGCGAAAGGTCAGAGCTCGACATC,2.8
5,CCAGACAGGTGAGAAGGAAACTCAGCCTCGATTA,-0.211
6,CTCGAAAGGTCGGTTGAGGTGAGGATACGGATAA,2.29
7,GCAGACAGGTGAAACGCAGGTACCTCAGGGTGGC,-0.756
8,ATCTCTAGCTAAAGTTCAGTGAAAGATCGATAGA,1.49
9,GCGCCTGGGGCAAAGCAGGTTACCATAAGGTTGG,-0.092
10,ATATGTAGGGTAAGGGTCATTCAGGTTGGTTCGC,5.59
11,ACTAGTTGGTCAGCTGAGGGCACACACAATTCGG,1.2
12,CAGCCTAGGGCAGGGCCAGTATAGGAGGAACGTT,-0.885
13,CTAACTAGGTCATCCAGGACAGTGAATACATTGA,4.72
14,ATCTCTAGGTATGACTCAGTTCAGTGAAGAACGC,1.01
15,ACAGACAGGTGAGTGAAGGTAACGCAGCTGGACG,-0.28
16,TCTATTAGTTGAAGGGTAACCGACGAGTCCGTTT,1.2
17,TCATATAGGTAATACAGGTGACAGTCGGCATCTA,0.922
18,CCTACTGGGCCAGCAGGTCATTGATATCAACGTT,1.26
19,TCTTGTAGATCAATAGAGGTTAGGAAAGTGCGCT,1.05
20,CCAGGCAGGTGAGAAGGTAACTCAGCCTCGATTA,-0.539

row,Sequence,PBM binding z-score
1,CCGACTGGGGCAAGGTTACTATAACGCACAGCCA,0.0885
2,TTACCAAGGTGAAAGGTCGTGGATGCACGCCTTG,3.28
3,CAGCCTAGGTCAGGACCAGTATAGGAGGAACGTT,0.522
4,TCATATAGGTAAATGCTAGGTGAAAGTACGATCT,1.15
5,GGAACGAGTGCAAGTTGATAGCAGAGTTTGATGG,0.646
6,ATATGTAGGTTAGCTGGGGTCATTAAGACTAGGC,5.83
7,CCAAACAGGTGAGAAGGTAACTCAGCCTCGATTA,-0.0119
8,GCGACTGGGGCATCACCAGGTTACCATAACTTAA,-0.162
9,AGAACGGGGGCACGCTGAGTTGATAGCAGAGTAG,4.23
10,CCGAGTAGGTTATGGGGCCTTCAGGCAACGGTGA,-0.408
11,TCATATAGGTAAATGCTAGGGGAAAGTCCGATCT,0.846
12,CGAACTAGGTCAAAACAGGACAGTGAAGGATGAT,1.99
13,CATAGCAGGCCAGGGTCACTCAAGCATTTCGCTT,2.92
14,CCTTCCGGGTCACGAGGTTATAGCACGACGAGCG,5.39
15,GGAACGAGGGCAAGCTGATAGCAGAGTTTGATGG,0.0958
16,TCTGCTAGGTCAGATGGTCAGCTAACGAGCTGCC,0.133
17,CCGACTGGGGCAAAGGTTAACATACTCAGTACGA,2.2
18,ATCTCTAGGTAAAGATCAGTGAAAGATCGATAGA,-0.0816
19,CCTCGGAGGACAGAAGGTTAGAGCTGTCCGCTTT,-0.275
20,ATCTCTGGGTAACCAAGTTCAGTGAATGCCGAAC,4.32
